Reference: PubChem BioAssay (NCI)
About 83,000 compounds went through this panel and 20% of them were active in at least one assay; those are over-represented in the sample as a whole.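 Values shown are percent growth following 48 h exposure of cells in 96-well plates to a single concentration of compound; below 10 was considered active.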 A number with no mark means an inactive call. Calls of active or inactive are those of the source.

Columns and labels:
Assay in all cases: NCI-60 one-dose screen, 48 h (100 = growth as untreated, 0 = no growth, -100 = all killed)
Settings in all cases: 10 µM unless noted
[1] = system: HCT-15 colon
[2] = system: SNB-75 CNS
[3] = system: SNB-19 CNS
[4] = system: U251 CNS
[5] = system: PC-3 prostate
[6] = system: SK-MEL-5 melanoma
[7] = system: UACC-62 melanoma
[8] = system: LOX IMVI melanoma
[9] = system: SK-MEL-28 melanoma

Compound	growth [1]	growth [2]	growth [3]	growth [4]	growth [5]	growth [6]	growth [7]	growth [8]	growth [9]
Cn1ncc2c(N)nc(Oc3ccccc3-c3ccccc3)nc21	10.7%	8.98% (active)	33.8%	32.6%	58.5%	0.935% (active)	26.3%	34.7%	53.7%
Cc1nn(-c2ccccc2)c2nc(C)n(CC(=O)N/N=C/c3ccccc3O)c(=O)c12	26.7%	76.1%	36.5%	28.7%	46.8%	-2.79% (active)	3.15% (active)	4.1% (active)	37.9%
Cc1cc(C2(c3cc(C)c(OCC(O)CNc4c(C)n(C)n(-c5ccccc5)c4=O)cc3C(C)C)OC(=O)c3ccccc32)c(C(C)C)cc1OCC(O)CNc1c(C)n(C)n(-c2ccccc2)c1=O (configuration not stated)	19.7%	46.6%	48.9%	22.5%	12.9%	-25.3% (active)	24.4%	18.3%	33.8%
COc1ccc(-c2nc3ccccc3n2CC(=O)N=Nc2c(O)[nH]c3ccc(OC)cc23)cc1	43.7%	73%	95.1%	96.6%	64.8%	22.9%	81.6%	56.8%	81.2%
Cc1ccc2nc(COc3ccc(C(=O)NNC(=O)Nc4ccc(Cl)c(C(F)(F)F)c4)cc3)[nH]c2c1	97.2%	94.1%	24.9%	-1.34% (active)	18.1%	35.3%	40.1%	69.1%	-35.4% (active)
COc1cc(/C=N/NC(=O)c2ccc(OCc3nc4ccc(Cl)cc4[nH]3)cc2)cc(OC)c1OC	37.4%	123%	55.5%	52.8%	35.5%	-19.9% (active)	16.7%	26%	32.4%
CC1CCc2c(sc3nc(SCC(=O)c4cccc([N+](=O)[O-])c4)n(-c4ccccc4)c(=O)c23)C1 (configuration not stated)	73.6%	85.8%	59%	17.6%	82.1%	82.6%	91.9%	53.7%	101%
Cc1ccc2c(c1)nc(-c1ccccc1)n2CC(=O)N=Nc1c(O)[nH]c2ccc(Cl)cc12	-45.7% (active)	-83% (active)	-62.3% (active)	-77.7% (active)	-51.2% (active)	-62.6% (active)	-63.5% (active)	-70.1% (active)	-71.7% (active)
Cc1cc(N=C(N)c2ccccc2)ccc1OCCCCCCCCn1ccnc1	7% (active)	12.5%	19.3%	–	27.8%	–	-3.8% (active)	-80.7% (active)	-68.5% (active)
COc1cc2cc(C(=O)N3C[C@@H](CCl)c4c3cc(OC(=O)N(CCC(=O)N3CCN(C)CC3)[C@H]3CCSSC3)c3ccccc43)[nH]c2c(OC)c1OC	-52.1% (active)	-68.7% (active)	-7.02% (active)	-68% (active)	–	-86.3% (active)	-91.8% (active)	-99.5% (active)	-94.1% (active)
CC(C)CN1C(=O)/C(=C\C(=O)c2cc3ccccc3oc2=O)c2ccccc21	45.3%	82.6%	100%	106%	96.6%	97%	83.2%	85.7%	90.1%
O=C(CSc1nc2ccccc2c(=O)[nH]1)Nc1ccccc1C(=O)O	86.6%	139%	95.7%	101%	110%	94.9%	84.8%	84.8%	93.7%
COc1ccc2[nH]c(=O)c(CSc3ccccc3Nc3nccc(-c4ccc(C(F)(F)F)cc4)n3)cc2c1	12.9%	-5.5% (active)	33.7%	22.5%	3.44% (active)	48.8%	47.9%	7.62% (active)	51.4%
NC(=Nc1ccc(OCCCCCCCCn2cnnn2)cc1)c1ccccc1	14.6%	45.4%	20.8%	–	36.2%	–	28.3%	23%	65.1%
COc1cccc(C(N)=Nc2ccc(OCCCCCCCCn3cncn3)cc2)c1	11.7%	60.8%	24.6%	–	37.7%	–	27.4%	20%	55.3%
COC(=O)c1c(C(=O)OC)c2c3ccccc3c3ccccc3n2c1C(=O)C(F)(F)F	101%	87.9%	102%	105%	72.4%	93.7%	63%	87.7%	103%
